Compound activity deposited in PubChem by National Center for Advancing Translational Sciences (NCATS).
Rows were chosen to be rich in hits. Some 2.4% of all compounds tested hit in one or more screens of this group.
D2 ag-1: HTS Assay for Allosteric Agonists of the Human D2 Dopamine Receptor: Primary Screen for Agonists; D(2) dopamine receptor (Homo sapiens), P14416; 0.53% of 340,000 active; activation, % at 2 µM; HEK293 T-REx D2 cells, calcium flux agonist mode;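 active = activation over 3 SD above normal in the single-dose calcium agonist read, cut at about 30% in these data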; also: 0% is about no effect
Target sequence (P14416 whole entry, looked up): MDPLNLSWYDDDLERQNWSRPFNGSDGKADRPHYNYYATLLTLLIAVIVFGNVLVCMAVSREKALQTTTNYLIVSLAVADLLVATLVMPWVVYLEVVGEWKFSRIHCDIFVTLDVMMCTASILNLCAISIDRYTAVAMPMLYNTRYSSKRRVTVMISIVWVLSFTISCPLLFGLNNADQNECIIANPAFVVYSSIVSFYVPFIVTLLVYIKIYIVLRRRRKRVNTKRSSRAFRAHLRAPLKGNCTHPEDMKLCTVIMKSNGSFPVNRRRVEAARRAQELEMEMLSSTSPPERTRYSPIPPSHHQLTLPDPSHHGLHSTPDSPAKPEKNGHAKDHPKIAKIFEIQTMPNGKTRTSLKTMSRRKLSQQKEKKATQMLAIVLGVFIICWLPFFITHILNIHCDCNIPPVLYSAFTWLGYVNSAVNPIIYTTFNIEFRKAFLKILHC
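Agonism scored from kinetic calcium signal (1 read/sec, 180 s) following compound pin transfer, after a 10 s baseline. Cells: HEK293 Trex line expressing inducible D2 receptor coupled to calcium, dye-loaded after overnight culture at 30 C.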
D2 PAM-1: HTS Assay for Positive Allosteric Modulators of the Human D2 Dopamine Receptor: Primary Screen for Potentiators | AID 485347, 2010 | D(2) dopamine receptor (Homo sapiens), P14416 | potentiation, % at 10 µM | HEK293 T-REx D2, calcium flux, EC20 dopamine potentiation | 0.34% of 340,000 active;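 active = potentiation over 3 SD above the plate norm, cut at about 30% in these data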; also: 0% is about no effect
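Cells plated with tetracycline inducer and held overnight at 30 C; calcium dye loaded 30–90 min at room temperature; baseline taken, compound added and read 180 s; EC20 dopamine then added and read 180 s.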
D2 PAM-2: Beta-Arrestin HTS for Positive Allosteric Modulators of the Human D2 Dopamine Receptor: Potentiators; D(2) dopamine receptor (Homo sapiens), P14416; DiscoveRx D2 beta-arrestin cells, luminescence, 90 min; 100% = 57 uM dopamine signal; potentiation, % (concentration not given with the values); 0.23% of 360,000 active; in the data active = potentiation above about 50%; inconclusive = mostly about 30% to 49%
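PathHunter D2 cells, attached overnight at 37 deg C, received compound in DMSO plus dopamine at EC20 (50 nM final) for 90 min at 37 deg C. Beta-arrestin recruitment was read as luminescence after 1 h with detection reagent at ambient temperature.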
D2 antagonist: HTS Assay for Allosteric Antagonists of the Human D2 Dopamine Receptor: Primary Screen for Antagonists; D(2) dopamine receptor (Homo sapiens), P14416; HEK293 TREx D2 cells, calcium flux, dopamine EC80; inhibition, % at 10 µM; 2% of 340,000 active; AID 485344, 2010; in the data active = inhibition above about 30%; inactive = below that, where a call was filed; also: 0% is about no effect
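Cells plated overnight at 30 C with tetracycline; no-wash calcium dye, 30–90 min RT; 10 s baseline; compound pinned; 180 s read; EC80 dopamine added; another 180 s read.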
D2 ag-2: Beta-Arrestin HTS for Positive Allosteric Modulators of the Human D2 Dopamine Receptor: Agonists | D(2) dopamine receptor (Homo sapiens), P14416 | activation, % (no concentration beside the values) | DiscoveRx PathHunter D2 beta-arrestin, luminescence, 90 min; 100% = 57 uM dopamine signal | 0.084% of 360,000 active | AID 624465, 2012; in the data active = activation above about 40%; inconclusive = between about 15% and that limit
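Agonist mode: compounds alone added to overnight-plated D2 PathHunter cells for 90 min at 37 C, with 57 uM final dopamine (EC100) defining full response. Beta-arrestin recruitment detected by chemiluminescent reagent, read after 1 h at ambient temperature.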
An asterisk follows results filed as active; u = inconclusive; x = no result shown.

SMILES	D2 ag-1	D2 PAM-1	D2 PAM-2	D2 antagonist	D2 ag-2
CCOC(=O)C1CCN(C(=O)CN(c2ccc3c(c2)OCO3)S(C)(=O)=O)CC1	1	1	-16	45*	-2
COC(=O)c1cc(C(=O)OC)n(Cc2ccc(F)cc2)c1C	2	-1	-5	4	0
CCC1CCCN1Cn1cnc2c([nH]c3ccc(OC)cc32)c1=O (configuration not stated)	-1	35*	-21	-15	2
Cc1ccccc1C(=O)N(Cc1nc(-c2ccc(Cl)cc2)no1)C(C)C	1	-7	x	x	x
CC(=O)c1coc2ccc(OCCN3CCCCC3)cc12	0	-24	-22	42*	0
COc1cccc(/C=C/C(=O)OCC(=O)Nc2cc(C(F)(F)F)ccc2Cl)c1	2	-7	-3	34*	-1
CC(CCN1CCN(c2ccc(F)cc2)CC1)c1ccccc1 (configuration not stated)	2	-21	-33	88*	-5
O=Nc1c(O)ccc2cc(S(=O)(=O)O)ccc12	x	x	100*	x	u
Cc1ccc(S(=O)(=O)N(C)C)cc1NC(=S)Nc1ccc2cn[nH]c2c1	-2	-12	-14	43*	-4
CCN(C(=O)c1ccccc1)c1ccc([N+](=O)[O-])cc1	0	1	-3	2	6
N=c1oc2c3c4c(cc2cc1C(=O)Nc1ccccc1)CCCN4CCC3	95*	-15	23	71*	4
CC1=C(C)/C(=N\OS(=O)(=O)c2ccc(C)cc2)C=CC1=O	x	-2	67*	x	48*
Fc1ccc(/C=N/Nc2nc3ccccc3[nH]2)cc1F	x	1	-15	x	-3
O=C(NCC(O)COc1ccc([N+](=O)[O-])cc1)Nc1ccccc1 (configuration not stated)	0	-9	-6	-25	-2
CCCCNc1nc(=S)[nH]c2cc(OC)c(OC)cc12	1	1	-17	-14	-2
CC(C)(C)c1nn(-c2ccccc2)c2[nH]c(=O)c(C=O)cc12	-2	1	-22	39*	-11
CCCCN(C(=O)c1ccc(C#N)cc1)c1c(N)n(CCC)c(=O)[nH]c1=O	-2	-3	-5	42*	-3
CCC(=O)N1CCc2cc(S(=O)(=O)NCCC(=O)N3CCc4ccccc4C3)ccc21	-2	10	3	-11	0
COc1ccc(-c2noc(CN(C)S(=O)(=O)c3ccc(Cl)cc3)n2)cc1OC	1	45*	10	0	2
Cc1ccc(NC(=O)c2ccc(CSc3nccc(C)n3)cc2)cc1	-1	-21	-30	31*	1
NC(=O)CC(NC(=O)c1ccccc1)c1ccc(NCC2CC2)c([N+](=O)[O-])c1 (configuration not stated)	0	-1	-9	7	-6
Clc1cccc(OCCCCN2CCCCC2)c1	1	-25	-4	77*	-4
Cn1cccc1-c1cc(C(=O)N/N=C/c2ccc(F)cc2)[nH]n1	-3	x	-23	61*	-2
CCn1c2c(c(=N)c3ccccc31)CCC2	-1	3	-10	-8	0
COc1ccc(NS(=O)(=O)c2cc(NC(=O)CCNC(C)=O)ccc2N2CCCCC2)cc1	0	4	-2	37*	2
SMILES	D2 ag-1	D2 PAM-1	D2 PAM-2	D2 antagonist	D2 ag-2
CSc1ccc(C(=S)N2CCN(CCO)CC2)cc1	-1	10	-12	-21	-3
O=C(CN1CCC(NC(=O)c2ccco2)CC1)Nc1ccccc1C(F)(F)F	0	9	-6	50*	-1
COc1ccccc1NS(=O)(=O)c1cccc2cccnc12	0	6	-7	31*	-7
Cc1cc(NC(=O)C2CCCN2C(=O)Nc2c(C)cccc2C)ccc1-n1cnnn1 (configuration not stated)	0	14	-13	15	-2
O=C1NCC(c2ccccc2)C1C(=O)N/N=C/c1ccc(Cl)s1 (configuration not stated)	0	-9	-10	1	-2
O=C(Nc1ccccc1C(=O)NC1CCCCC1)c1ccccc1	-1	11	-1	-8	-1
CC1(C)CC(=O)C(C=NCCc2ccc(S(N)(=O)=O)cc2)=C(O)C1	x	x	-4	x	-2
O=C(CN1C(=O)NC2(CCCC2)C1=O)OCc1cccc(Br)c1	0	2	2	-19	6
Cc1cc(C)n(S(=O)(=O)c2cc(C(=O)O)c(Cl)cc2Cl)n1	1	x	-5	-17	0
Cc1ccc(C(NC(=O)N2CCCC2)C(Cl)Cl)cc1F (configuration not stated)	-1	-8	-4	25	-1
Cc1ccccc1C(=O)NC(CC(C)C)C(=O)N1CCN(c2ccccc2)CC1 (configuration not stated)	0	31*	-9	-3	0
OCCCN1CCN(CCOc2ccccc2-c2ccccc2)CC1	0	-28	-11	67*	-3
NC(=O)CSc1nnc(-c2cnccn2)n1-c1ccccc1	1	36*	-6	-20	0
Cc1ccc(C(=O)Nc2cccc(C(F)(F)F)c2)cc1Nc1cncnc1	-1	-23	-1	33*	3
CCOCC(=O)Nc1nnc(COC)s1	0	8	-8	31*	0
N/C(Cc1ccc(Cl)cc1Cl)=N\OC(=O)Cc1cccs1	0	7	-1	3	-1
O=C(NCc1cccs1)C(=O)NCC(c1ccco1)N1CCN(c2ccccc2)CC1 (configuration not stated)	11	-9	-12	3	10
COc1ccc(NC(=O)CC2SC(N3CCOCC3)=NC2=O)cc1OC (configuration not stated)	1	-22	-3	73*	2
O=C(Nc1cccnc1)c1ccc(CN2CCc3ccccc3C2)cc1	3	-23	-36	66*	-1
COc1cccc(CNC(=O)C2CCCN(c3nnc(-n4c(C)ccc4C)s3)C2)c1 (configuration not stated)	-1	7	x	x	x
CON(C)S(=O)(=O)c1cccc(C(=O)Oc2ccc(N(C)S(=O)(=O)c3ccccc3)cc2)c1	1	-1	1	-16	-2
CNC(=O)c1cn(-c2ccccc2)c(=O)c2ccccc12	1	9	-10	13	-5
CCN(CCCNC(=O)c1cc2c(=O)[nH]c3ccc(C)cc3c2s1)c1ccc(C)cc1	1	0	x	x	x
O=C(ONC1=NCCCCC1)c1c(F)cccc1F	0	1	65*	13	u
COc1cc(OC)c(C(=O)NC23CC4CC(CC(C4)C2)C3)cc1OC	1	-2	65*	-3	-2
COc1ccc(CN2C3CCC2CC(NC(=O)c2cc(OC)c(OC)c(OC)c2)C3)cc1 (configuration not stated)	x	-28	-3	x	-6
